Screen size: about 350,000 compounds; about 1,600 (0.46%) were called active. This excerpt belongs to a sample that is enriched for actives. Unmarked numbers belong to inactive results.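 The calls were made as follows: active = activation of at least 50%, plus an integration ratio under a set limit after plate pattern correction; inactive = the rest.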
test system: CRF-binding protein / CRF receptor 2 complex (human); test: activators of CRF-R2 with CRF-BP – cell-based, HEK293, calcium dye fluorescence, uHTS, primary screen (AID 588473); conditions: calcium dye fluorescence (FLIPR), at 13.2 µM, active compounds read high, percent of saturating CRF peptide response;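 also: plate controls were neutral control wells without compound for no effect and CRF at EC100 for full effect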

Row | Structure (SMILES) | activation
1 | Cc1cccc(NC(=O)C(C)N2C(=O)C3C4CC(C(Br)C4Br)C3C2=O)c1 (configuration not stated) | 73.2% (active)
2 | COc1cc(N=Cc2c(O)c3ccccc3oc2=O)c(OC)cc1Cl | 66.4% (active)
3 | COCCCNC(=S)NC(=O)c1ccc([N+](=O)[O-])cc1 | -0.87%
4 | O=C(CCN1CCN(c2ccccc2)CC1)NNC(=S)Nc1ccccc1 | -0.17%
5 | O=c1oc2ccccc2c(=O)c2ccccc12 | 0%
6 | NS(=O)(=O)c1ccc(NC(=O)COC(=O)C2(c3ccc(F)cc3)CCCC2)cc1 | -2.26%
7 | O=S(=O)(c1cccc(C(F)(F)F)c1)N1c2ccccc2-n2cccc2C1c1cccnc1 (configuration not stated) | 138% (active)
8 | O=C(CCN1C(=O)c2ccccc2C1=O)Nc1cccc(F)c1 | -0.06%
9 | CC(=O)NC(=S)NNC(=O)c1ccc(Br)cc1 | -4.92%
10 | C=CCO/N=C/C1=C(O)C(C(=O)OC)C(C)(C)CC1=O (configuration not stated) | 3.2%
11 | COc1ccc(OCCCn2cccc2/C=C2/C(=N)N3OC(C)=CC3=NC2=O)cc1 | 4.44%
12 | CCN(CC)S(=O)(=O)c1ccc(OC)c(NC(=O)CCc2c(C)noc2C)c1 | -0.44%
13 | O=C(Nc1cccc(F)c1)c1coc(=O)c(Br)c1 | 67% (active)
14 | CC1(C)Cc2c(sc(NC(=O)C(=O)NCC3CCCO3)c2C(=O)O)CO1 (configuration not stated) | 1.19%
15 | CC(C(=O)N1CCN(c2ccccc2F)CC1)c1ccc([N+](=O)[O-])cc1 (configuration not stated) | -0.08%
16 | Cc1cccc(CN2CCN(Cc3cnn(-c4ccccc4F)c3)CC2CCO)n1 (configuration not stated) | -2.69%
17 | CCN=c1sc(C(=O)Nc2ccccc2)c(C)n1CC | -2.99%
18 | CCC1SC(CC)C(=O)N(CC(=O)NC2CCCCC2)C1=O (configuration not stated) | -0.56%
19 | Clc1ccc2c(c1)C1=C(C(c3ccncc3)O2)C(c2ccc(Br)cc2)n2ncnc2N1 (configuration not stated) | 0.45%
20 | CCC(=O)c1cc(F)ccc1OCC(=O)Nc1ccc2c(c1)OCCO2 | 0.29%
21 | COc1ccc(N2CCN(C(CNS(=O)(=O)c3ccc(C)cc3)c3ccccc3)CC2)cc1 (configuration not stated) | -2.07%
22 | COC(=O)C(C)Oc1ccc2c(-c3cccc([N+](=O)[O-])c3)cc(=O)oc2c1 (configuration not stated) | -3.43%
23 | CC(=O)Nc1ccc(S(=O)(=O)N(C)c2ccc(OCC(=O)OCC(=O)N3CCCCC3)cc2)cc1 | -1.11%

Row | Structure (SMILES) | activation
24 | COc1cccc2c1C(=O)c1c(O)c3c(c(O)c1C2=O)CC(O)(C(C)=NNC(=O)c1ccc(Cl)c(Cl)c1)CC3OC1CC(N)C(O)C(C)O1 (configuration not stated) | 67.3% (active)
25 | Cc1onc(-c2ccccc2)c1C(=O)N=C(N)c1ccc(Cl)cc1 | 2.16%
26 | Cc1cc(S(=O)(=O)c2cc3ccc(O)c(C)c3oc2=O)ccc1F | 91.1% (active)
27 | O=C(Nc1ccccc1)c1ccccc1NC(=O)C(F)(F)F | 55.4% (active)
28 | CC1(C)N=C(c2ccccn2)C(C)(C)N1O | 2.11%
29 | O=C(N1CCOCC1)N1CCOCC1 | -0.16%
30 | Cc1ccc(C(=O)COC(=O)CCCC(=O)NC2CCCCC2)cc1[N+](=O)[O-] | 1.32%
31 | Cc1ccc(Cl)cc1N1CCN(C(=O)c2cccc3c(=O)c(C)c(-c4ccccc4)oc23)CC1 | 63.6% (active)
32 | O=C1N[C@@H](c2ccccc2)COC(=O)[C@H](Cc2ccc(F)cc2)C/C=C\C[C@@H]1CC(=O)N(CCO)Cc1ccccc1 | -2%
33 | CC(=O)OCC1(O)CC23CCC4c5ccoc5CCC4(C)C2CCC1C3 (configuration not stated) | 4.09%
34 | COc1ccc(/C=C(\C#N)C(=O)ONC2=NCCCCC2)cc1 | -0.53%
35 | N#C/C(=C/c1ccc(N2CCOCC2)o1)C(=O)N1CCOCC1 | 67.4% (active)
36 | NC(N)=Nc1nc2ccc(Br)cc2c(=O)[nH]1 | -1.35%
37 | CC(C)CC(=O)NC(=S)NNC(=O)c1cccc([N+](=O)[O-])c1 | 55% (active)
38 | NS(=O)(=O)c1ccc(-c2ccc(/C=C3\SC(=O)NC3=O)o2)cc1 | -4.11%
39 | O=C(Nc1ccc2c(c1)OCCO2)C1CCCC1 | -0.49%
40 | NS(=O)(=O)c1ccc(CNC(=S)NC(=O)c2ccco2)cc1 | -6.68%
41 | CN(C)c1ccc(/C=C2\NC(=S)N(Cc3ccccc3)C2=O)cc1 | 191% (active)
42 | Cc1ccc(O)c(NC(=S)NC(=O)COc2ccc(Br)cc2)c1 | 195% (active)
43 | COC(=O)C1=C(C(=O)c2ccc(C)cc2)C(c2ccccc2)n2nnnc2N1 (configuration not stated) | -0.02%
44 | C=C(C)CSc1nc(N)c2c3c(sc2n1)CCC3 | 155% (active)
45 | Brc1ccc(C2=CC(c3ccco3)n3ncnc3N2)cc1 (configuration not stated) | 274% (active)
46 | CCSc1nc2c(c(=O)[nH]1)C(c1cccnc1)C(C(=O)OC(C)C)=C(C)N2 (configuration not stated) | -11.6%

Row | Structure (SMILES) | activation
47 | O=C(Cc1ccc(Cl)cc1)NC(=S)Nc1ccccc1O | 128% (active)
48 | Cc1cccc(N(C)C(=O)CN2C(=O)COc3ccc(S(=O)(=O)N4CCCCCC4)cc32)c1 | 21.6%
49 | O=C(CN(c1cc(C(F)(F)F)ccc1Cl)S(=O)(=O)c1ccccc1)NCc1cccnc1 | 1.6%
50 | CCOCCc1c(O)nc(SCC(=O)NCc2ccco2)[nH]c1=O | 0.28%
51 | O=C(O)c1cc([N+](=O)[O-])c(Nc2cccc3ccccc23)c([N+](=O)[O-])c1 | -0.94%
52 | CC(N=Cc1nc(-c2ccccc2)oc1O)c1ccccc1 (configuration not stated) | -5.27%
53 | CCN(C(=O)Cc1nc(N)n[nH]1)C1(C(=O)Nc2ccccc2)CCCCC1 | 1.43%
54 | Cn1c(SCC(=O)N2CCCc3ccccc32)nc2ccccc2c1=O | 3.16%
55 | COc1cc(OC)c(-n2c(C)cc(C=O)c2C)cc1Cl | 0.85%
56 | CCOc1ccc2nc(C(=O)N3CCCC(C)C3)sc2c1 (configuration not stated) | 0.48%
57 | CCCn1c(C)cc(/C=C(\C#N)C(=O)OCC(=O)N(C)c2c(N)n(Cc3ccccc3)c(=O)[nH]c2=O)c1C | -1.33%
58 | COc1cccc(C=CC(=O)C=CC=Cc2ccccc2)c1 | 3.04%
59 | Cc1cccc(NC(=O)CN2C(=O)CNC2=O)c1 | -0.73%
60 | Cc1ccc(S(=O)(=O)N2CCCCC2)cc1NC(=O)c1cccnc1 | 6.52%
61 | Cc1ccc(NC(=O)C(C)c2cccc(C(=O)c3ccccc3)c2)cc1 (configuration not stated) | -1.3%
62 | CC1=CC2=NC(=O)/C(=C/c3coc4ccccc4c3=O)C(=N)N2O1 | 147% (active)
63 | COc1cccc(N2CC(NC(=O)c3ccc4ccccc4c3)CC2=O)c1 (configuration not stated) | -0.96%
64 | CC(OC(=O)c1ccc(NC(=O)CC#N)cc1)C(=O)Nc1ccc(S(=O)(=O)N2CCCC2)cc1 (configuration not stated) | -0.83%
65 | O=S(=O)(Nc1ccccc1N1CCOCC1)c1ccc(Cl)s1 | 0.68%
66 | Cc1nn(-c2ccc(F)cc2)c(Cl)c1/C=C(/CCC(=O)O)c1nc2ccccc2s1 | 0.68%
67 | Nc1cc(=O)n(Cc2ccccc2)c(=O)n1Cc1ccccc1 | -0.25%
68 | CSc1ccccc1NC(=O)C(C)N1C(=O)c2ccccc2S1(=O)=O (configuration not stated) | 1.1%
69 | COc1ccc(C2=CC(c3cccc(OC)c3)n3nnnc3N2)cc1 (configuration not stated) | 69.7% (active)

Row | Structure (SMILES) | activation
70 | COc1ccc(-c2[nH]ncc2CN(C)Cc2cc(C)[nH]n2)c(F)c1 | -4.41%
71 | Cc1cccn2c(=O)c3cc(C#N)c(=O)n(CCCN4CCOCC4)c3nc12 | 2.16%
72 | O=C(O)c1ccc(S(=O)(=O)c2ccccc2)s1 | 0.6%
73 | Cc1ccc(CNC(=O)c2ccc3c(c2)S(=O)(=O)c2ccccc2C3=O)cc1 | -0.74%
74 | OCCCNC(c1ccccc1)c1ccc(O)cc1 (configuration not stated) | -1.4%
75 | CCOC(=O)/C(C#N)=C/c1ccc(N2CCN(Cc3ccccc3)CC2)cc1 | 100% (active)
76 | O=C(N/N=C/c1sc(N2CCCCC2)nc1-c1cccs1)c1cccnc1 | 62.8% (active)
77 | COc1cccc2cc(S(=O)(=O)c3ccc(C)cc3)/c(=N/NS(=O)(=O)c3ccc(C)cc3)oc12 | 2.38%
78 | CC(OC(=O)CN1C(=O)C2CCCCC2C1=O)C(=O)Nc1ncc(Cl)cc1Cl (configuration not stated) | 0.41%
79 | CC1Sc2ccc(S(=O)(=O)CCC(=O)NCc3ccccc3Cl)cc2NC1=O (configuration not stated) | -3.65%
80 | CC(C)n1c(CN2CCN(Cc3ccccc3)CC2)nc2ccccc21 | 1.04%
81 | CCCCn1c(=S)[nH]c2ncccc2c1=O | 2.09%
82 | O=C(NC(=S)NC1CCS(=O)(=O)C1)c1cccc([N+](=O)[O-])c1 (configuration not stated) | 0.96%
83 | NC(=O)c1cc(-c2cccnc2)nc2ccc(Br)cc12 | -0.32%
84 | CC(NC(=O)Nc1ccccc1)c1ccccc1 (configuration not stated) | -0.98%
85 | Cc1cccc(OCC(=O)Nc2ccc(NC(=O)c3ccco3)c(C)c2)c1 | 0.25%
86 | Cc1c(NC(=O)C(=O)N/N=C/c2cccs2)c(=O)n(-c2ccccc2)n1C | 4.78%
87 | Cc1cc(C)c(S(=O)(=O)Nc2c(C)n(C)n(-c3ccccc3)c2=O)cc1[N+](=O)[O-] | -0.78%
88 | Cc1cc(Nc2ccc(C)c(C)c2)n2ncnc2n1 | -1.97%
89 | Cc1cccc(-c2nnc(SCC(=O)O)n2Cc2ccccc2)c1 | -1.45%
90 | N#C/C(=C/c1ccc(N2CCCCC2)o1)C(=O)NCCc1c[nH]c2ccccc12 | 138% (active)
91 | Cc1ccc(N2C(=O)CC(Nc3cccc4ccccc34)C2=O)cc1 (configuration not stated) | 0.15%
92 | CN(CC(=O)Nc1ccccc1F)CC(=O)Nc1ccccc1Br | -3.49%
